Data: PubChem BioAssay
Activity calls are given as the source filed them.

Columns and labels:
[1] = small molecules captured by biotinylated probe aFSTL3 – biochemical, small-molecule microarray, fluorescence 635/667, stem cell growth factor project, primary screen (AID 1064); details: higher = more signal;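 note: measures binding of the biotinylated anti-FSTL3 antibody to printed compounds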
[2] = binders from COS7 lysate, DM2A8 probe, primary screen, torsin A project, cell lysate, small-molecule microarray, fluorescence 635/667 (AID 1065); details: higher = more signal, COS7 lysate expressing mutant human TOR1A
[3] = small molecules captured by biotinylated probe aFGF2 – biochemical, small-molecule microarray, fluorescence 635/667, stem cell growth factor project, primary screen (AID 1067); details: higher = more signal;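 note: measures binding of biotinylated aFGF2 protein to printed compounds on slides; z-score merges feature fluorescence and signal-to-noise across triplicate slides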
[4] = small molecules captured by biotinylated probe aFGF10 – biochemical, small-molecule microarray, fluorescence 635/667, stem cell growth factor project, primary screen (AID 1071); details: higher = more signal;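 note: score merges 667 nm spot intensity and signal to noise from triplicate slides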
[5] = biological target: Neurogenic locus notch homolog protein 2 (Homo sapiens) (UniProt Q04721); assay: small molecules binding Notch2 protein – biochemical, small-molecule microarray, 635 nm fluorescence, stem cell growth factors, primary screen (AID 1073); details: higher = more signal
[6] = biological target: Pro-neuregulin-1, membrane-bound isoform (Homo sapiens) (UniProt Q02297); assay: small molecules binding neuregulin-1 protein – biochemical, small-molecule microarray, fluorescence 635/667, psychiatric disease protein project, primary screen (AID 1075); details: NRG1 binding, 635 nm fluorescence, higher = more signal;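 note: score combines 667 nm spot fluorescence with signal to noise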
[7] = tested on: Neuregulin-1 EGF-like domain; assay: small molecules binding NRG1 EGF domain – biochemical, small-molecule microarray, 635 nm fluorescence, primary screen (AID 1081); details: higher = more signal;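 note: binding of the protein to compounds printed on small-molecule microarray slides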
[8] = FRG1 expression reporter modulators in myotubes – cell-based, C2C12 myotubes, firefly/Renilla luciferase, luminescence, FRG1 inhibition for FSHD, primary screen (AID 1084); details: FRG1 promoter luciferase, higher = more signal, called active from +8 up or from −8 down
[9] = small molecules captured by biotinylated probe aFST – biochemical, small-molecule microarray, fluorescence 635/667, stem cell growth factor project, primary screen (AID 1086); details: higher = more signal;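 note: score merges 667 nm fluorescence with signal-to-noise of each printed compound spot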
[10] = binders of probe aHhip on microarray, primary screen, stem cell growth factor project, biochemical, small-molecule microarray, fluorescence 635/667 (AID 1087); details: higher = more signal;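 note: score merges spot fluorescence at 667nm with spot signal to noise ratio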
[11] = tested on: PRMT1 (protein arginine N-methyltransferase 1); assay: small molecules binding arginine methyltransferase PRMT1 – biochemical, small-molecule microarray, 635 nm fluorescence, primary screen (AID 1088); details: higher = more signal;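 note: binding of Prmt1 protein to compounds spotted on small-molecule microarray slides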
[12] = growth effects on S. cerevisiae YJM789 – YJM789 clinical isolate, OD600, 24 h, basal, primary screen (AID 1089); details: higher = more signal, called active from +8 up or from −8 down;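 note: growth of clinical yeast isolate S. cerevisiae YJM 789 seeded 1000 cells per well; test concentration not given here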
[13] = S. pombe growth modifiers, basal conditions – strain 972, OD600, 24 h, no modulator, primary screen (AID 1090);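 note: basal condition with compound alone and no growth modifier present; test concentration not given here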; details: S. pombe 972 growth, higher = more signal, called active from +8 up or from −8 down
[14] = budding yeast growth modifiers under rapamycin – strain BY4716, OD600, 96 h, primary screen (AID 1091); note: test concentration not given here; details: S. cerevisiae BY4716 + rapamycin, higher = more signal, called active from +8 up or from −8 down
[15] = biological target: Torsin-1A-interacting protein 2 (Homo sapiens) (UniProt Q8NFQ8); assay: small molecules binding lysate-expressed LULL1 – cell lysate, human LULL1 lysate, 635/667 nm fluorescence, primary screen (AID 1092); details: small-molecule microarray, hLULL1 lysate binding, 635 nm fluorescence; higher = more signal;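 note: probe is lysate of COS7 cells overexpressing human LULL1; score merges per-feature 667 nm fluorescence with signal-to-noise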
[16] = optical density change of DRC41 E. coli – strain DRC41, OD650, 24 h, E. coli filamentation project, primary screen (AID 1093);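 note: MC1000 strain lacking acrAB efflux and sulA so SOS filamentation is blocked; test concentration not given here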; details: E. coli DRC41 growth, higher = more signal, called active from +8 up or from −8 down
[17] = probe aLefty2 binding to arrayed compounds – biochemical, biotinylated probe, 635/667 nm fluorescence, primary screen (AID 1094); details: small-molecule microarray, higher = more signal;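 note: score merges spot fluorescence near 667 nm with spot signal-to-noise ratio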
[18] = tested on: Noggin (protein binding on small-molecule microarray); assay: small molecules binding Noggin protein – biochemical, 635/667 nm fluorescence, primary screen (AID 1095); details: 635 nm fluorescence, higher = more signal;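 note: score merges 667 nm feature fluorescence with signal to noise over triplicate slides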
[19] = biological target: Neurogenic locus notch homolog protein 3 (Homo sapiens) (UniProt Q9UM47); assay: small molecules binding NOTCH3 protein – biochemical, 635/667 nm fluorescence, primary screen (AID 1096); details: small-molecule microarray, 635 nm fluorescence, higher = more signal
[20] = probe aEGFR binding to arrayed compounds – biochemical, biotinylated probe, 635/667 nm fluorescence, primary screen (AID 1097); details: small-molecule microarray, higher = more signal;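 note: probe is a biotinylated anti-EGFR antibody binding compounds printed on slides; score combines fluorescence near 667 nm and signal to noise of each spot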

Chain of Torsin-1A-interacting protein 2 (Homo sapiens) (Q8NFQ8 whole entry, looked up): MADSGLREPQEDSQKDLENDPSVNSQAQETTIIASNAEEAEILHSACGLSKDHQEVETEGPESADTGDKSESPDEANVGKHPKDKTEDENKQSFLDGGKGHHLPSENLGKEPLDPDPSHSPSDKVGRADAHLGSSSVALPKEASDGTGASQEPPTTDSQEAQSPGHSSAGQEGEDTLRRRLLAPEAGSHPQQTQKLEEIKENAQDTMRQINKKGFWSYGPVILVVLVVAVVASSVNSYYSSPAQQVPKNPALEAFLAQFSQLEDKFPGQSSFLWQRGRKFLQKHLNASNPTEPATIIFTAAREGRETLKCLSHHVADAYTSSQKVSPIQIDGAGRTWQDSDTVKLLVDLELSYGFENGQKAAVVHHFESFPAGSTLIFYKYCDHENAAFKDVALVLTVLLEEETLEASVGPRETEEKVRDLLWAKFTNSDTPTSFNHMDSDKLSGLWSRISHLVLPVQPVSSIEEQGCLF
Chain of Neurogenic locus notch homolog protein 2 (Homo sapiens) (Q04721 whole entry, looked up, canonical isoform): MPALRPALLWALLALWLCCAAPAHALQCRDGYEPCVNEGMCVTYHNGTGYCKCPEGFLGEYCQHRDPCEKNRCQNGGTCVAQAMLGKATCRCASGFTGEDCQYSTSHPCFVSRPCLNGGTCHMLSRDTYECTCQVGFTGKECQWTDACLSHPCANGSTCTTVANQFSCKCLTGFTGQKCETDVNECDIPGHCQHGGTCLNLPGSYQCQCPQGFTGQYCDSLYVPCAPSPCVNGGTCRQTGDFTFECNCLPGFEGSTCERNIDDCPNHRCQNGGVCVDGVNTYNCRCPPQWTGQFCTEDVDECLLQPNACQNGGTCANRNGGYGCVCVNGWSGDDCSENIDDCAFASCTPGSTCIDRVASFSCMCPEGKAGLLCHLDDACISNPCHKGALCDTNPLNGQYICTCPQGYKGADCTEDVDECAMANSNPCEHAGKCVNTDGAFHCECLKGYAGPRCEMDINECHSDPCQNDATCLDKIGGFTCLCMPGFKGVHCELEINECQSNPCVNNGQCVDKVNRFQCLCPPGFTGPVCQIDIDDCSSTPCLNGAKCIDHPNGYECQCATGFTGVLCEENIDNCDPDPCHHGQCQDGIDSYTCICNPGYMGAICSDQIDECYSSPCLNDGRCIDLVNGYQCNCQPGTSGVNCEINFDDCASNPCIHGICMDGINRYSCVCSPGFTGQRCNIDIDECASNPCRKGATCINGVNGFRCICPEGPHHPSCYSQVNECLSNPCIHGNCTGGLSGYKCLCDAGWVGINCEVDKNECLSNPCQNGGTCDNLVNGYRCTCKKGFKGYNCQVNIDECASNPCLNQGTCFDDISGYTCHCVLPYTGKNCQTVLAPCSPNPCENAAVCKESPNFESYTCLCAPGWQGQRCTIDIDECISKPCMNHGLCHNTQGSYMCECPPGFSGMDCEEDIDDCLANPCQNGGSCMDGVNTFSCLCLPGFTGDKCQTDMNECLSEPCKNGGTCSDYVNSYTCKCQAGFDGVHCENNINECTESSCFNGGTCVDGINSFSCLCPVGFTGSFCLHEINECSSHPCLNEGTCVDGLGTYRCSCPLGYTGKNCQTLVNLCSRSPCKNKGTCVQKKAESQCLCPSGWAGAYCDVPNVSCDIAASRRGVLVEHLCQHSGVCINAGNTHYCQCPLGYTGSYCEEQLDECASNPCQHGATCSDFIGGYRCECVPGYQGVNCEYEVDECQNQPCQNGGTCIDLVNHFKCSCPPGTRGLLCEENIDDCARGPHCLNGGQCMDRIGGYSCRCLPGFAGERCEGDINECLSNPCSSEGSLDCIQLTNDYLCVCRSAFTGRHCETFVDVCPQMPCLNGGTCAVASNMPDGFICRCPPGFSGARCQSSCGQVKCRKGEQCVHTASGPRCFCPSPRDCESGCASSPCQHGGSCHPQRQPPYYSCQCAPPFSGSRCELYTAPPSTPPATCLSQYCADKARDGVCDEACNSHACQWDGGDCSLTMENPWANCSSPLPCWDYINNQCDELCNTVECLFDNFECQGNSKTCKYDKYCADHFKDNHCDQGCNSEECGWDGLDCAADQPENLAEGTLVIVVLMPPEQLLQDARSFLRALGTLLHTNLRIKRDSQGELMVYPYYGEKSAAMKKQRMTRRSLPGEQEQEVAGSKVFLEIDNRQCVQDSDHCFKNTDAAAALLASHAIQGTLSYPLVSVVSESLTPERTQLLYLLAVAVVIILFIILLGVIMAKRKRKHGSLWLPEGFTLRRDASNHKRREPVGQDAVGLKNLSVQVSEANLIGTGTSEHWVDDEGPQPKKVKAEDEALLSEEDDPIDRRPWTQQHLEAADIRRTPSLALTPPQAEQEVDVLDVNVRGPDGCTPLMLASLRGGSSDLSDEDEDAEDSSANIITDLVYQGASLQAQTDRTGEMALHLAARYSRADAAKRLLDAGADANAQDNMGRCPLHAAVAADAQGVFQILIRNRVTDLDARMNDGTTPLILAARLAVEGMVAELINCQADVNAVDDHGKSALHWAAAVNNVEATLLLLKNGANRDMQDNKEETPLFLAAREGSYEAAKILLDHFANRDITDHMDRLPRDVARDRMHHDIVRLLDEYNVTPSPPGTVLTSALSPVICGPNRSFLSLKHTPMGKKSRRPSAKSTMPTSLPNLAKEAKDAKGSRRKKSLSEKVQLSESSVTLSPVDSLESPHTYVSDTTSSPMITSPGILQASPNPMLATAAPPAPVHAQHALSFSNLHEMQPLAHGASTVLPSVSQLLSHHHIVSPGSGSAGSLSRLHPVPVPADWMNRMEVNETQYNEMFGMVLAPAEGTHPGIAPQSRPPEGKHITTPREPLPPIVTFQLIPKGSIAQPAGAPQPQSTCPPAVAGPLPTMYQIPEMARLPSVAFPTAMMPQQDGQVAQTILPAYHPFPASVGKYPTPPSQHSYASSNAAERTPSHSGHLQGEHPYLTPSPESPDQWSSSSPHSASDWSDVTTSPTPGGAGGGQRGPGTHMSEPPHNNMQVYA
Chain of Pro-neuregulin-1, membrane-bound isoform (Homo sapiens) (Q02297 whole entry, looked up, the tested form may be a part, canonical isoform): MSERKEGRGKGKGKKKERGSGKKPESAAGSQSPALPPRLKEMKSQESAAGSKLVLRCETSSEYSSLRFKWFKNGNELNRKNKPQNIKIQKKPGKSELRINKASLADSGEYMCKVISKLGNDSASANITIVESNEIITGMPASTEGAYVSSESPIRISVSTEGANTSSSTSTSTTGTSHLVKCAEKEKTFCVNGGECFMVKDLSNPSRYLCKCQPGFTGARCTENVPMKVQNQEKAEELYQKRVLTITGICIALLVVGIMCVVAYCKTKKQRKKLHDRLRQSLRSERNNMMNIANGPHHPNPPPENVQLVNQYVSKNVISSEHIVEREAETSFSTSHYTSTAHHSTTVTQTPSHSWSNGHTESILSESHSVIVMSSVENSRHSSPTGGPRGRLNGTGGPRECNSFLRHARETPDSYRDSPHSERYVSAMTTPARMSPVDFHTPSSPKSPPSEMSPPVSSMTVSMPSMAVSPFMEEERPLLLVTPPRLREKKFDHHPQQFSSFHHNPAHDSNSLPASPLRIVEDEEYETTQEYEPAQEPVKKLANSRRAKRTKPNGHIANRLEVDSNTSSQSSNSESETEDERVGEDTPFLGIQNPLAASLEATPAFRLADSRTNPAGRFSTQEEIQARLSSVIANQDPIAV

Compound	composite z-score [1]	composite z-score [2]	composite z-score [3]	composite z-score [4]	composite z-score [5]	composite z-score [6]	composite z-score [7]	z-score [8]	composite z-score [9]	composite z-score [10]	composite z-score [11]	z-score [12]	z-score [13]	z-score [14]	composite z-score [15]	z-score [16]	composite z-score [17]	composite z-score [18]	composite z-score [19]	composite z-score [20]
C=C(COC)/C(=C/C[C@H](OC(C)=O)c1cccc(OCCO)c1)c1cc(C(=O)OC)ccc1OC	-0.269	0.952	-0.0986	0.318	-0.38	0.0557	0.691	-3.63 (inactive)	0.276	-0.0296	0.905	-25.1 (active)	-20.5 (active)	-4.33 (inactive)	0.574	1.57 (inactive)	0.0056	1.29	0.694	-0.151
COc1ccc([Si](C)(C)[C@@H]2[C@@H](CC(=O)N3CCC[C@H]3CO)O[C@]3(C(=O)N(Cc4ccc(N5CCC5=O)cc4)c4ccccc43)[C@H]2C)cc1	-0.142	0.783	-0.071	0.66	0.747	0.583	1.07	-1.17 (inactive)	0.187	0.245	1.55	-0.556 (inactive)	-0.228 (inactive)	-0.69 (inactive)	2.12	0.673 (inactive)	-0.166	1.16	0.708	0.0408
COCCOC(=O)N1C(=O)[C@@]2(c3cc(C#CCNC(N)=O)ccc31)[C@H](C(=O)NC[C@H](O)c1ccccc1)[C@H]1C(=O)O[C@H](c3ccccc3)[C@H](c3ccccc3)N1[C@@H]2c1ccc(O)cc1	0.464	0.256	-0.031	0.462	-0.26	0.8	0.442	0.803 (inactive)	0.24	-0.191	1.54	-0.124 (inactive)	-2.42 (inactive)	0.893 (inactive)	1.5	2 (inactive)	-0.104	0.737	0.698	-0.132
O=C(NCC(F)(F)F)[C@@H]1c2ccccc2C(=O)N(C2Cc3ccccc3C2)[C@H]1c1ccc(CO)cc1	0.833	-0.67	-0.0487	-0.514	-0.98	-0.0643	0.0014	-0.827 (inactive)	-0.187	-0.353	-0.236	-0.62 (inactive)	-1.06 (inactive)	-0.501 (inactive)	0.492	2.12 (inactive)	0.107	-1.29	-0.844	-0.129
COc1ccc([Si](C)(C)[C@H]2[C@H](CCO)O[C@@]3(C(=O)N(Cc4ccc(N5C(=O)c6cccc7cccc5c67)cc4)c4ccccc43)[C@@H]2C)cc1	0.633	-0.213	-0.0692	-0.397	-0.831	1.1	0.657	-4.45 (inactive)	0.025	-0.261	0.126	0.341 (inactive)	0.472 (inactive)	26 (active)	0.589	2.02 (inactive)	-0.169	-0.688	-0.601	-0.272
CO[C@H]1O[C@H](CO)[C@@H](OC(=O)CCc2ccccc2)[C@@H]2OC(=O)[C@H](Cc3ccccc3)C/C=C/C[C@@H](Cc3ccccc3)C(=O)O[C@@H]12	-0.0198	-0.106	-0.134	-0.357	-0.512	0.92	1.14	-1.51 (inactive)	-0.306	-0.337	0.696	-0.696 (inactive)	-2.18 (inactive)	11.3 (active)	1.4	1.98 (inactive)	-0.0905	-0.748	-0.033	-0.347
CCOC(=O)C[C@H]1[C@H](OC(=O)c2ccc(-c3ccccc3)cc2)[C@@H](NC(=O)c2ccccc2)c2cc(OCCCO)ccc2N1C(=O)c1ccccc1	-0.3	0.707	0.0216	0.281	0.741	0.622	0.773	-0.867 (inactive)	0.515	0.201	1.35	-1.08 (inactive)	-1.94 (inactive)	-0.596 (inactive)	1.69	2.17 (inactive)	0.0921	-0.0461	0.526	-0.019
C=CCC(OC(C)=O)[C@@H]1[C@@H](N(Cc2cccc3ccccc23)C(=O)c2cccc3ccccc23)c2cc(OCCCO)ccc2N1C(=O)Cc1ccc(OC)cc1 (stereo not given in full)	-0.0733	-0.136	-0.0569	0.108	0.568	0.123	0.193	-1.64 (inactive)	0.03	-0.0994	0.435	-1.17 (inactive)	-1.59 (inactive)	-0.8 (inactive)	1.52	2.09 (inactive)	-0.121	0.0439	0.171	0.0073
C=CCN1C(=O)[C@@]2(O[C@@H](CCn3cc(CCO)nn3)[C@H]([Si](C)(C)c3ccc(OC)cc3)[C@H]2C)c2cc(NC(=O)c3ccc(OC)cc3)ccc21	-0.0186	0.463	-0.0493	0.051	0.0039	0.457	0.672	-2.22 (inactive)	0.309	-0.0994	1.49	-0.0986 (inactive)	-1.27 (inactive)	-0.738 (inactive)	0.674	1.31 (inactive)	-0.0985	1.04	0.742	-0.0895
C[N+](C)(C)CCCC[C@@H]1NC(=O)[C@@H]2C[C@H](C(=O)NCCCCCNC(=O)CS)[C@H](c3ccc(O)cc3)N2C1=O	0.152	0.338	-0.14	-1.01	-1.26	1.94	1.23	1.26 (inactive)	-0.288	0.0274	1.08	-1.44 (inactive)	-1.73 (inactive)	-0.905 (inactive)	2.1	1.39 (inactive)	-0.188	1.39	0.322	-0.149
NC(=O)N1C(=O)C2C(C1=O)C1C=C(c3ccc(CO)cc3)C2C(C2CC2)N1Cc1cc2c(cc1Br)OCO2 (stereo not given)	0.567	0.778	-0.105	-0.277	-0.204	0.976	0.887	-2.01 (inactive)	0.0417	-0.0237	0.364	-0.779 (inactive)	-3.29 (inactive)	-1.32 (inactive)	1.86	1.19 (inactive)	0.0834	0.176	0.623	-0.0975
COC(=O)C1=CC(c2ccc(CO)cc2)=CC(c2cccs2)N(C)C=C1C(=O)OC (stereo not given)	1.13	0.2	-0.0625	-0.0568	-0.109	1.96	1.29	1.36 (inactive)	0.308	-0.226	0.853	-0.543 (inactive)	-5.22 (inactive)	-0.424 (inactive)	2.88	0.637 (inactive)	0.0094	-0.853	0.302	-0.135
C=CC[C@]1(C(=O)N(C)C)N=C(c2ccc(OCCCO)cc2)O[C@H]1c1ccccc1CN=[N+]=[N-]	0.876	1.42	0.0188	0.548	1.38	1.66	1.15	-2.15 (inactive)	1.43	0.184	1.09	-1.01 (inactive)	-1.1 (inactive)	-1.52 (inactive)	3.01	1.39 (inactive)	0.186	0.0301	0.893	0.188
CC(=O)OC(C/C=C\B1OC(C)(C)C(C)(C)O1)c1ccccc1 (stereo not given)	0.696	0.0193	-0.038	-1.06	-0.542	-0.451	-0.679	-1.52 (inactive)	-0.0273	-0.353	-0.0413	-2.82 (inactive)	-4.32 (inactive)	-3.49 (inactive)	-0.126	-3.15 (inactive)	-0.0231	-0.502	-0.761	-0.268
CC(C)(C)OC(=O)CC[C@@]1(C(=O)NCc2ccccc2)N=C(c2ccc(OCCCO)cc2)O[C@@H]1c1ccccc1CN=[N+]=[N-]	0.492	1.41	0.015	1.18	1.49	1.16	1.15	0.59 (inactive)	1.19	-0.148	1.53	-0.0222 (inactive)	-0.0704 (inactive)	-0.13 (inactive)	2.3	2.64 (inactive)	0.387	0.958	1.14	0.236
C=CCC(OC(C)=O)[C@@H]1[C@@H](N(Cc2cc3ccccc3o2)C(=O)c2ccc(-c3ccccc3)cc2)c2cc(OCCCO)ccc2N1C(=O)c1ccc(-c2ccccc2)cc1 (stereo not given in full)	0.218	-0.352	-0.0985	0.0925	0.11	-0.196	-0.714	-1.24 (inactive)	0.105	-0.0994	-0.527	1.13 (inactive)	0.0977 (inactive)	1.38 (inactive)	0.94	1.95 (inactive)	0.0711	-0.397	-0.402	-0.0444
COCCOC(=O)N1C(=O)[C@@]2(c3cc(C#CC4(O)CCCCCC4)ccc31)[C@H](C(=O)NC[C@H](O)c1ccccc1)[C@H]1C(=O)O[C@H](c3ccccc3)[C@H](c3ccccc3)N1[C@@H]2c1ccccc1OCCO	-0.0213	0.621	-0.0628	0.695	1.03	1.29	1.23	0.153 (inactive)	0.627	0.0044	1.55	2.64 (inactive)	0.623 (inactive)	6.84 (inactive)	2.69	1.97 (inactive)	0.101	1.3	1.04	0.0343
COCCOC(=O)N1C(=O)[C@@]2(c3cc(C#CC4(O)CCCCCC4)ccc31)[C@H](c1ccc(O)cc1)N1[C@H](c3ccccc3)[C@H](c3ccccc3)OC(=O)[C@H]1[C@@H]2C(N)=O	-0.0102	1.54	0.103	0.631	0.397	1.1	0.874	-0.868 (inactive)	0.351	-0.0173	1.5	-0.549 (inactive)	-3.29 (inactive)	-0.624 (inactive)	2.01	2.01 (inactive)	0.178	0.0282	0.928	-0.0924
CC(C)C[C@@H]1NC(=O)[C@H]2C[C@@H](C(=O)NCCCC[N+](C)(C)C)[C@@H](c3cccc(OCCO)c3)N2C1=O	-0.746	1.9	-0.138	0.253	-0.942	1.95	1.43	0.683 (inactive)	-0.233	-0.717	0.617	-0.276 (inactive)	-0.262 (inactive)	-2.33 (inactive)	3.37	0.395 (inactive)	-0.348	1.21	1.03	0.009
